Laboratory results: PubChem BioAssay
Several values for one entry are separate records, joined by “and”; a condition that tells them apart may be missing. Equal entries are not always repeated. A structure can be active in one record and inactive in another. Activity calls are given as the source filed them. Unless noted, no rule for the calls is given here.

Experiments:
[1] = system: Hepatitis C virus NS3 helicase; assay: HCV NS3 helicase inhibitors, primary screen, biochemical, fluorescence polarization, LOPAC1280 library (AID 687035; in the data active = inhibition above about 37%); conditions: Purified HCV NS3 helicase, Cy5-dT15 ssDNA binding fluorescence polarization; stronger effect = higher value; concentration not given here
[2] = Cy5 fluorescence quenching or enhancement artefacts, artefact control for HCV NS3 helicase inhibitor project, biochemical, LOPAC1280 (AID 687037); conditions: Cy5-DNA-NS3h complex fluorescence interference counterscreen
[3] = phospholipid biosynthesis inhibitors in animal cells, primary screen, cell-based, LOPAC library, screen 4 (AID 1347384); conditions: phospholipid biosynthesis inhibition screen, at 10 µM
[4] = kinase inhibitors against Plasmodium liver-stage infection, cell-based, known kinase inhibitor set, luminescence, hepatoma host viability (AID 624392); conditions: Plasmodium liver stage in hepatoma cells, luciferase luminescence, concentration not given here; liver cell % of control: measured here: host liver cell viability; parasite % of control: stronger effect = lower value;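 also: infected cells incubated roughly two days before readout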
[5] = liver-stage malaria parasite growth inhibition, primary screen, cell-based, HepG2, luciferase luminescence, HepG2 viability (AID 624349; in the data active = parasite load remaining mostly below about 12%, no sharp cut-off; inactive = mostly above about 10%;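 also: 100% = mean of DMSO negative control wells on the same plate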); conditions: P. berghei liver stage in HepG2, luciferase luminescence, concentration not given here; parasite load remaining: stronger effect = lower value; viability: measured here: HepG2 viability without parasites
[6] = viability rescue of complex I mutant cybrids, primary screen, cell-based, galactose medium, ATP luminescence (AID 1645843;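 active = z-score of at least 1.8 in each of two replicates, scored against plate mean and spread of sample wells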;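 also: positive z means more ATP and so rescue of galactose-driven cybrid death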); conditions: complex I mutant cybrid cells, 72 h, stronger effect = higher value
[7] = circadian clock period modulators, cell-based, LOPAC library, luminescence reporter (AID 2774); conditions: circadian reporter cells, at 7 µM, actives lie on both sides;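 also: values are relative to mean of DMSO wells on each plate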
[8] = inhibitors of Cryptococcus chitosan production, flow cytometry, Cibacron Brilliant Red staining (AID 1347148); conditions: Cryptococcus neoformans chitosan, stronger effect = lower value; at 10 µM unless noted;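 also: compound exposure lasted three days at 37 degrees C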
[9] = LFS_MB_1R medulloblastoma cell growth inhibition, synergistic combos for chromothripsis tumors, cisplatin or BGB combos (AID 1671452; in the data active = inhibition above about 80%;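 also: cells exposed for 96 hours before readout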); conditions: LFS_MB_1R medulloblastoma cells, stronger effect = higher value
[10] = CRL2098 osteosarcoma cell growth inhibition, synergistic combos for chromothripsis tumors, BGB or cisplatin IC20 combos (AID 1671454; in the data active = inhibition above about 80%;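 also: cells exposed for 96 h before readout; 0% = vehicle DMSO and 100% = killing by high DMSO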); conditions: CRL2098 osteosarcoma cells, drug combinations, stronger effect = higher value
[11] = HD-MB03 medulloblastoma cell growth inhibition, synergistic combos for chromothripsis tumors, BGB or cisplatin IC20 combos (AID 1671455; in the data active = inhibition above about 83%;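 also: 0% = vehicle DMSO and 100% = high DMSO as cytotoxic control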); conditions: HD-MB03 medulloblastoma cells, stronger effect = higher value
[12] = UWB1.289 ovarian carcinoma cell growth inhibition, synergistic combos for chromothripsis tumors, BGB or cisplatin combos (AID 1671456; in the data active = inhibition above about 80%;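 also: cells exposed to compound for four days; 0% = vehicle DMSO and 100% = killing by high DMSO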); conditions: UWB1.289 ovarian carcinoma cells, stronger effect = higher value
[13] = LFS_MB_2R medulloblastoma cell growth inhibition, synergistic combos for chromothripsis tumors, cisplatin combos (AID 1671457; in the data active = inhibition above about 80%;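 also: cells exposed to compound for four days before readout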); conditions: LFS_MB_2R medulloblastoma cells, stronger effect = higher value
[14] = UWB1.289_BRCA1 ovarian cancer growth, cell-based, BGB or cisplatin combinations (AID 1671459; in the data active = inhibition above about 80%); conditions: UWB1.289 BRCA1 ovarian carcinoma, drug combinations, stronger effect = higher value
[15] = human astrocyte viability loss, single and combined drugs, cytotoxicity control for chromothriptic childhood tumor combination screen, cell-based, BGB or cisplatin IC20 combos (AID 1671460; in the data active = inhibition above about 80%;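 also: cells exposed to compounds for 96 hours before viability readout; 0% = vehicle and 100% = killing control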); conditions: Human astrocytes, drug combinations, stronger effect = higher value
[16] = modulators of glucocorticoid suppression of NF-kB, cell-based, luciferase, IL-1B stimulus, dexamethasone (AID 624486); conditions: NF-kB luciferase reporter, IL-1B + dexamethasone, luminescence; percent of negative control (+Dex): actives lie on both sides, concentration not given here; z-score: measured here: IL-1B alone, no Dex;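 as to percent of negative control (+Dex): 100% = mean signal of vehicle control wells on the plate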
[17] = kinase inhibitors altering Pseudomonas killing of worms, whole organism (AID 651566);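 also: tested at 14 µM; sign flipped so higher z means a lower ratio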; conditions: C. elegans killed by P. aeruginosa, survival ratio
[18] = activators of macrophage pro-inflammatory response, cell-based, murine, luminescence (AID 652131); conditions: murine macrophage pro-inflammatory reporter, stronger effect = higher value
[19] = hESC survival regulators, cell-based (AID 493140); conditions: human embryonic stem cell survival screen; stronger effect = higher value;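 also: cells exposed to compounds for four days before counting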
[20] = molecular target: NAD(+) hydrolase SARM1 (Homo sapiens) (UniProt Q6SZW1); assay: SARM1 TIR NADase inhibitors, cell lysate, NAD-Glo luminescence (AID 1508614;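 active = compound whose remaining NAD level is above about 45 nM, limit read from the data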;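 also: higher remaining NAD means stronger inhibition of SARM1 NADase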); conditions: SAM-TIR HEK293T lysate NADase, at 1 µM, stronger effect = higher value
[21] = measured here: combination with cisplatin, at 0.5 µM
[22] = measured here: combination with cisplatin, at 5 µM

NAD(+) hydrolase SARM1 (Homo sapiens), sequence (Q6SZW1 whole entry, looked up): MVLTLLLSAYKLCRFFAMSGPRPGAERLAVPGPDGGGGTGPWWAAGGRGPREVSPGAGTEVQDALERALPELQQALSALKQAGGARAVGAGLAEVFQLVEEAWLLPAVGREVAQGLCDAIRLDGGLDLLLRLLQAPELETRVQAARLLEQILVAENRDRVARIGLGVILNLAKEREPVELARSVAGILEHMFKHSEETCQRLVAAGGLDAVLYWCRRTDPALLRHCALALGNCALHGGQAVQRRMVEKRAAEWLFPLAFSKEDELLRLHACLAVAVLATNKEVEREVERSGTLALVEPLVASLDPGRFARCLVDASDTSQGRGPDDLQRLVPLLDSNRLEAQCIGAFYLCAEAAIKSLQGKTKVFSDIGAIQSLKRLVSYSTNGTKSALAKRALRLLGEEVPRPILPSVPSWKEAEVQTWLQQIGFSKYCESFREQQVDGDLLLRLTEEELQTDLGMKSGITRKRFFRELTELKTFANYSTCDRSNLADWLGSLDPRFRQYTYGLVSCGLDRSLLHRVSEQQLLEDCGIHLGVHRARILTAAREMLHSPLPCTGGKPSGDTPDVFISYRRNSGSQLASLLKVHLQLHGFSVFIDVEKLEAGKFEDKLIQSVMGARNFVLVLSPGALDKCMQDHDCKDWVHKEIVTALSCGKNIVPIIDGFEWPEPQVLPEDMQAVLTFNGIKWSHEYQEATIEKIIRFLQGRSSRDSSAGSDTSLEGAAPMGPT

CN1CC(=O)NC1=NC(=O)Nc1cccc(Cl)c1
inhibition [1]: -2% (inactive) | fluorescence ratio (interference) [2]: 1 (inactive) | outcome [3]: inactive

CCN(CCO)CCCOc1ccc2c(Nc3cc(CC(=O)Nc4cccc(F)c4)[nH]n3)ncnc2c1
parasite % of control [4]: 144% (inactive) and 137% (inactive) and 97.1% (inactive)

C=CC[N+]1([C@H]2C[C@H]3[C@@H]4CC[C@H]5C[C@H](O)[C@@H](N6CCOCC6)C[C@]5(C)[C@H]4CC[C@]3(C)[C@H]2OC(C)=O)CCCC1
parasite load remaining [5]: 25.4% (inactive) | viability [5]: 138% | z-score [6]: 0.25 (inactive)

O=C1NC(=O)/C(=C/c2cccc(C(F)(F)F)c2)S1
parasite load remaining [5]: 38.3% (inactive) | viability [5]: 85%

CN(C)c1ccccc1CN1CCCN(Cc2ccccc2N(C)C)C1c1ccncc1
outcome [3]: inactive

COc1ccc2c(c1)c(C1=C(c3c[nH]c4ccccc34)C(=O)NC1=O)cn2CCCN(C)C
parasite load remaining [5]: 27.6% (inactive) | viability [5]: 93.9%

COC(=O)c1ccc2c(C(=Nc3ccc(N(C)C(=O)CN4CCN(C)CC4)cc3)c3ccccc3)c(O)[nH]c2c1
liver cell % of control [4]: 156% and 81.4% and 93.4% | parasite % of control [4]: 197% (inactive) and 560% (inactive) and 349% (inactive)

CC1(C)CCC2=C(O1)c1ccccc1C(=O)C2=O
period change [7]: -0.24 h (inactive) | inhibition [1]: -5% (inactive) | fluorescence ratio (interference) [2]: 1 (inactive) | fold fluorescence [8]: 9.76 [at 206.4 µM] (inactive) | outcome [3]: inactive | z-score [6]: -1.29 (inactive) | inhibition ([9]; at 0.5 µM): -13.2% (inactive) and 14.9% (inactive) | inhibition ([9]; measured here: combination with BGB IC40, at 0.05 µM): -55.4% and -11.7% | inhibition [9, 21]: -25.3% and 44% | inhibition [9, 22]: 96.9% and 102% | inhibition ([10]; at 0.5 µM): -39.7% (inactive) and -32.9% (inactive) | inhibition ([10]; measured here: combination with BGB at IC20, at 0.5 µM): -38.5% and -7.72% | inhibition ([10]; measured here: combination with cisplatin at IC20, at 0.5 µM): -39.4% and -35% | inhibition ([11]; at 0.5 µM): -12.2% (inactive) and -9.16% (inactive) | inhibition ([11]; measured here: combo with BGB at IC20, at 0.5 µM): 5.55% and -5.28% | inhibition ([11]; measured here: combo with cisplatin at IC20, at 0.5 µM): -34.7% and -19.2% | inhibition ([12]; at 0.5 µM): 12.3% (inactive) and 6.12% (inactive) | inhibition ([12]; measured here: inhibition with BGB combination, at 0.05 µM): -2.17% and 7.32% | inhibition ([12]; measured here: inhibition with cisplatin combination, at 0.05 µM): -10.2% and -8.62% | inhibition ([13]; at 0.5 µM): -21.3% (inactive) and -12.9% (inactive) | inhibition [13, 21]: -28.3% and -6.61% | inhibition [13, 22]: 89.1% and 88.9% | inhibition ([14]; BGB combination, concentration series, at 5 µM): 128% and 124% | inhibition ([14]; at 0.5 µM): 0.6% (inactive) and 6.57% (inactive) | inhibition ([14]; cisplatin combination, concentration series, at 5 µM): 129% and 128% | inhibition ([15]; at 0.5 µM): 16.9% (inactive) and 14.6% (inactive) | inhibition ([15]; measured here: combo with BGB IC20, at 0.5 µM): 23.9% and 15.8% | inhibition ([15]; measured here: combo with cisplatin IC20, at 0.5 µM): 20.7% and 18.1%

N#Cc1c(NC(=O)c2cccc3ccccc23)sc2c1CCCC2
parasite load remaining [5]: 47.8% (inactive) | viability [5]: 98% | liver cell % of control [4]: 69% | parasite % of control [4]: 217% (inactive) | percent of negative control (+Dex) [16]: 130% (inactive) | z-score [16]: 1.48 | z-score [17]: -1.07 (inactive) | z-score [18]: -1.04 (inactive)

Clc1ccc(COC(Cn2ccnc2)c2ccc(Cl)cc2Cl)c(Cl)c1 (stereo not drawn)
survival [19]: 33.8 (inactive)

Nc1nc(Nc2ccc(S(N)(=O)=O)cc2)nn1C(=O)c1c(F)cccc1F
parasite load remaining [5]: 42.7% (inactive) | viability [5]: 170% | liver cell % of control [4]: 60.7% and 62.5% and 90.9% | parasite % of control [4]: 8.09% (inactive) and 28.9% (inactive) and 97.5% (inactive)

C[C@H]1[C@H](O)O[C@@H]2O[C@@]3(C)CC[C@H]4[C@H](C)CC[C@@H]1[C@@]24OO3
remaining NAD [20]: 10 nM (inactive)

Cc1ccc(F)c(NC(=O)Nc2ccc(-c3cccc4[nH]nc(N)c34)cc2)c1
liver cell % of control [4]: 57% and 72.1% and 102% | parasite % of control [4]: 112% (inactive) and 141% (inactive) and 35.1% (inactive)

COc1ccc2c(c1)CC[C@@H]1[C@@H]2CC[C@]2(C)[C@@H](NCCCCCCN3C(=O)C=CC3=O)CC[C@@H]12
fold fluorescence [8]: 12.8 [at 107.6 µM] (inactive)

COc1cc2nccc(Oc3ccc(NC(=O)Nc4cc(C)on4)c(Cl)c3)c2cc1OC
parasite load remaining [5]: 25.6% (inactive) | viability [5]: 70.1%

N#CCNC(=O)c1ccc(-c2ccnc(Nc3ccc(N4CCOCC4)cc3)n2)cc1
liver cell % of control [4]: 71.7% and 64% and 76% | parasite % of control [4]: 0.479% (inactive) and 0.449% (inactive) and 0.525% (active)

CC(C)=CCC/C(C)=C/CC/C(C)=C/CSc1ccccc1C(=O)O
period change [7]: -0.01 h (inactive)

COc1cc2ncnc(Nc3cccc(Cl)c3)c2cc1OC
period change [7]: 0.545 h (inactive) | survival [19]: 138 (inactive) | inhibition [1]: 0% (inactive) | fluorescence ratio (interference) [2]: 1 (inactive) | fold fluorescence [8]: 5.72 [at 142 µM] (inactive) | outcome [3]: inactive

CNc1nccc(-c2cccnc2Oc2cc(C(=O)Nc3cccc(C(F)(F)F)c3)ccc2C)n1
liver cell % of control [4]: 245% and 255% and 102% | parasite % of control [4]: 0.405% (inactive) and 0.413% (active) and 75.6% (inactive)

CC(=O)Oc1cc2c(s1)CCN(C(C(=O)C1CC1)c1ccccc1F)C2 (stereo not drawn)
remaining NAD [20]: 10 nM (inactive)
